Test results as given in PubChem BioAssay (Tox21).
Records with an inconclusive call do not appear. Values without a mark were called inactive. Calls of active or inactive are those of the source. Unless noted, calls follow the shape of the dose curve; as a rule, active = well fitted cell-killing curve with a large enough effect in the repeat runs; inconclusive = weak or mixed curves, or effect the other way; inactive = no such curve, though single readings can be large or run the other way.
% is scaled to controls: 0 for no effect and ±100 for the full control effect; potency is read from the fitted curve at half-maximal effect.

Molecular target: Progesterone receptor (Homo sapiens) (UniProt P06401)
Sequence (P06401 whole entry, looked up): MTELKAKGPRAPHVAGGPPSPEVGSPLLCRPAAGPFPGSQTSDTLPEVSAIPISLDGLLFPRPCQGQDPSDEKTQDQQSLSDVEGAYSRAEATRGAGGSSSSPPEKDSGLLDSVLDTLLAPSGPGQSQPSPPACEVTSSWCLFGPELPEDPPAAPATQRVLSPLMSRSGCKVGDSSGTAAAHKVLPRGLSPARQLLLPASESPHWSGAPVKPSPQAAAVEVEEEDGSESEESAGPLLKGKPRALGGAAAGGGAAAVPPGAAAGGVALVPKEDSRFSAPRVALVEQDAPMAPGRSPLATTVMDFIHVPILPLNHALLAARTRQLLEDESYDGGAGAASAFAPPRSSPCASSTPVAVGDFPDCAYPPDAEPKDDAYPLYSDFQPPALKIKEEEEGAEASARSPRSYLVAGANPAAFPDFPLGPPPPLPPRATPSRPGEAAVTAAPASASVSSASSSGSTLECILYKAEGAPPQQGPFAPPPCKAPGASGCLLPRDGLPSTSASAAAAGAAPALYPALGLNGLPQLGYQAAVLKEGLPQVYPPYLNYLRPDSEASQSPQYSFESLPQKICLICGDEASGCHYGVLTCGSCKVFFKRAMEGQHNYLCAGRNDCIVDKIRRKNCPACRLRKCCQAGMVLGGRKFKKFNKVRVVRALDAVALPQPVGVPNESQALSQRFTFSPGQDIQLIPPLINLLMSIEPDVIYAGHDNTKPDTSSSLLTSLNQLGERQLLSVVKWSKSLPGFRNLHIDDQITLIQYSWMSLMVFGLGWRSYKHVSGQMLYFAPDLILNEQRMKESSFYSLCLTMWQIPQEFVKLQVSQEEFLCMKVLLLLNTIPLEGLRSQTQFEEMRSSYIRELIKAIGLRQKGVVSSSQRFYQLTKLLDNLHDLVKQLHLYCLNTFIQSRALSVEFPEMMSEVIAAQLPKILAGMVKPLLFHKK
Assay: qHTS assay to identify small molecule antagonists of the progesterone receptor (PR) signaling pathway (AID 1346795; active = well fitted inhibition curve with a large enough effect in the signal ratio in the repeat runs, not every such curve was filed as active; the % refers to the signal ratio)
Settings: PR-UAS-bla HEK293T, beta-lactamase FRET ratio, 16 h; series mostly up to 92.4 µM; activity change, negative = inhibition: at the top concentration
Method in brief: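 Fluorescence intensity measured 2 hr after adding beta-lactamase FRET substrate to PR-UAS-bla HEK293T cells that had been co-treated 16 hr with compound and 1 nM R5020 (final concentration) in 2% charcoal-stripped FBS.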
With `Oc1c(Br)cc(Br)c2cccnc12` the Potency was 2.66 µM (active). For `O=C1OC(OC(=O)c2cccnc2Nc2cccc(C(F)(F)F)c2)c2ccccc21` (stereo unspecified), the “activity change, negative = inhibition” value was -11.2% [at 42.5 µM]. For `O[C@@H](c1cc(C(F)(F)F)nc2c(C(F)(F)F)cccc12)[C@H]1CCCCN1`, the Potency was 23.7 µM (active). In the case of `CN1CCN(C2Cc3ccccc3Sc3ccc(Cl)cc32)CC1` (stereo unspecified), the Potency is reported as 26.6 µM (active). For `CN1[C@@H]2CC[C@H]1CC(OC(=O)C(CO)c1ccccc1)C2` (stereo partly specified), the Potency was “inactive”. For `CCCCCCCC/C=C\CCCCCCCC(=O)N(C)CC(=O)O`, the Potency was 24.3 µM (active). In the case of `O=C1c2c(O)ccc(O)c2C(=O)c2c(NCCNCCO)ccc(NCCNCCO)c21`, the Potency is reported as 3.35 µM (active). In the case of `C[C@@]12C(=O)OC(=O)[C@]1(C)C1CCC2O1`, the Potency is reported as 4.73 µM (active). In the case of `COc1ccc2sc(C(=O)Nc3nnn[nH]3)c(OC(C)C)c2c1`, the Potency is reported as 54.3 µM (active). With `CCCCCCOc1ccc(O)cc1` the Potency was 13.7 µM (active). In the case of `CC(C)c1cccc(C(C)C)c1N1C(=O)c2ccc(O)cc2C1=O`, the Potency is reported as 6.11 µM (active). In the case of `CCO[Si](CCCSSSSCCC[Si](OCC)(OCC)OCC)(OCC)OCC`, the “activity change, negative = inhibition” value is reported as -7.19%. With `CC(=O)Oc1ccc(C2(c3ccc(OC(C)=O)cc3)C(=O)Nc3ccccc32)cc1` the “activity change, negative = inhibition” value was -23.1% [at 42.5 µM]. With `CCCCN(CCCC)CCC(O)c1cc2c(Cl)cc(Cl)cc2c2cc(C(F)(F)F)ccc12` (stereo unspecified) the “activity change, negative = inhibition” value was -6.4% [at 42.5 µM]. For `CCCCCCCCCCCCCCNCCO`, the “activity change, negative = inhibition” value was -4.08% [at 42.5 µM]. With `CC(O)C#CC(C)O` (stereo unspecified) the “activity change, negative = inhibition” value was 13.8%.

Tested on: not listed separately
Assay: qHTS assay to identify small molecule antagonists of the progesterone receptor (PR) signaling pathway - cell viability counter screen (AID 1346798); also: nearly all actives have a fitted effect of over 50% in size
Settings: PR-UAS-bla HEK293T viability, CellTiter-Glo luminescence, 16 h; series mostly up to 92.4 µM; activity change, negative = cytotoxicity: at the top concentration
Method in brief: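 CellTiter-Glo luminescence; PR-UAS-bla HEK293T, 3,000 cells/well; compound + R5020, 16 hr, 37C/5% CO2; 30 min RT before read.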
With `O=C1OC(OC(=O)c2cccnc2Nc2cccc(C(F)(F)F)c2)c2ccccc21` (stereo unspecified) the “activity change, negative = cytotoxicity” value was -16.9% [at 42.5 µM]. For `O[C@@H](c1cc(C(F)(F)F)nc2c(C(F)(F)F)cccc12)[C@H]1CCCCN1`, the Potency was 26.6 µM (active). In the case of `CN1CCN(C2Cc3ccccc3Sc3ccc(Cl)cc32)CC1` (stereo unspecified), the Potency is reported as 29.8 µM (active). With `CCC1(c2cnc[nH]2)Cc2ccccc2C1` the “activity change, negative = cytotoxicity” value was 19.3% [at 42.5 µM]. With `CN1[C@@H]2CC[C@H]1CC(OC(=O)C(CO)c1ccccc1)C2` (stereo partly specified) the “activity change, negative = cytotoxicity” value was -17.8%. For `CCCCCCCC/C=C\CCCCCCCC(=O)N(C)CC(=O)O`, the Potency was 68.6 µM (active). For `Cc1c(-c2ccc(O)cc2)n(Cc2ccc(OCCN3CCCCCC3)cc2)c2ccc(O)cc12`, the Potency was 33.5 µM (active). In the case of `CCCCCCCCCCCC(=O)N(CC)CC`, the “activity change, negative = cytotoxicity” value is reported as 2.61%. For `COc1ccc2sc(C(=O)Nc3nnn[nH]3)c(OC(C)C)c2c1`, the “activity change, negative = cytotoxicity” value was -2.56%. With `CCCCCCOc1ccc(O)cc1` the “activity change, negative = cytotoxicity” value was -1.48%. In the case of `Clc1ccccc1CN1CCc2sccc2C1`, the “activity change, negative = cytotoxicity” value is reported as -29.2% [at 42.5 µM]. With `CCO[Si](CCCSSSSCCC[Si](OCC)(OCC)OCC)(OCC)OCC` the “activity change, negative = cytotoxicity” value was 6.24%. For `CC(CN(C)C)CN1c2ccccc2CCc2ccccc21` (stereo unspecified), the Potency was 21.1 µM (active). In the case of `CCN(CC)c1ccc(N)cc1`, the Potency is reported as 44.5 µM (active). In the case of `CCN(CC)CCNc1ccc(CO)c2sc3ccccc3c(=O)c12`, the Potency is reported as 15 µM (active). In the case of `CCCCN(CCCC)CCC(O)c1cc2c(Cl)cc(Cl)cc2c2cc(C(F)(F)F)ccc12` (stereo unspecified), the “activity change, negative = cytotoxicity” value is reported as 8.5% [at 42.5 µM]. For `CC(=O)Nc1ccc(O)cc1`, the Potency was “inactive”. For `Cc1cccc(C)c1NC(=O)CN1CCN(CCCC(c2ccc(F)cc2)c2ccc(F)cc2)CC1`, the Potency was 29.8 µM (active). For `CC(O)C#CC(C)O` (stereo unspecified), the “activity change, negative = cytotoxicity” value was -10.4%. With `O=Nc1ccc(NO)cc1` the “activity change, negative = cytotoxicity” value was -0.125%.

Tested on: not listed separately
Assay: qHTS assay to identify small molecule agonists of the progesterone receptor (PR) signaling pathway - cell viability counter screen (AID 1346799; calls by dose curve; also: nearly all actives have a fitted effect of over 45% in size)
Settings: PR-UAS-bla HEK293T viability, CellTiter-Glo luminescence, 16 h; series mostly up to 92.4 µM; activity change, negative = cytotoxicity: at the top concentration
Method in brief: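 In parallel with the beta-lactamase readout, cytotoxicity toward PR-UAS-bla HEK293T cells was measured by CellTiter-Glo luminescence following 16 hr compound incubation in 2% charcoal-stripped FBS medium.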
For `Oc1c(Br)cc(Br)c2cccnc12`, the “activity change, negative = cytotoxicity” value was -13% [at 42.5 µM]. With `O=C1OC(OC(=O)c2cccnc2Nc2cccc(C(F)(F)F)c2)c2ccccc21` (stereo unspecified) the “activity change, negative = cytotoxicity” value was -2.88% [at 42.5 µM]. For `O[C@@H](c1cc(C(F)(F)F)nc2c(C(F)(F)F)cccc12)[C@H]1CCCCN1`, the Potency was 26.6 µM (active). In the case of `CN1CCN(C2Cc3ccccc3Sc3ccc(Cl)cc32)CC1` (stereo unspecified), the Potency is reported as 29.8 µM (active). For `N#CSCSc1nc2ccccc2s1`, the “activity change, negative = cytotoxicity” value was -20.5%.
